# Data taken from PMC4336329 (PLoS ONE, 2015).
# About 14,000 (4.5%) of roughly 310,000 compounds showed an effect of 50% or more. The effect is printed as a negative number. The list comes from a sample in which strong results are over-represented; it also holds similar structures and randomly drawn compounds.
# Target: human ether-à-go-go-related gene (hERG) potassium channel (human, UniProt Q12809)
# Assay: primary screen, population patch clamp on CHO cells stably expressing hERG; higher = less effect of the substance
# 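Note: peak tail current of the secondary pulse compared with the same well before compound.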
# Chain of human ether-à-go-go-related gene (hERG) potassium channel (Q12809 whole entry, looked up): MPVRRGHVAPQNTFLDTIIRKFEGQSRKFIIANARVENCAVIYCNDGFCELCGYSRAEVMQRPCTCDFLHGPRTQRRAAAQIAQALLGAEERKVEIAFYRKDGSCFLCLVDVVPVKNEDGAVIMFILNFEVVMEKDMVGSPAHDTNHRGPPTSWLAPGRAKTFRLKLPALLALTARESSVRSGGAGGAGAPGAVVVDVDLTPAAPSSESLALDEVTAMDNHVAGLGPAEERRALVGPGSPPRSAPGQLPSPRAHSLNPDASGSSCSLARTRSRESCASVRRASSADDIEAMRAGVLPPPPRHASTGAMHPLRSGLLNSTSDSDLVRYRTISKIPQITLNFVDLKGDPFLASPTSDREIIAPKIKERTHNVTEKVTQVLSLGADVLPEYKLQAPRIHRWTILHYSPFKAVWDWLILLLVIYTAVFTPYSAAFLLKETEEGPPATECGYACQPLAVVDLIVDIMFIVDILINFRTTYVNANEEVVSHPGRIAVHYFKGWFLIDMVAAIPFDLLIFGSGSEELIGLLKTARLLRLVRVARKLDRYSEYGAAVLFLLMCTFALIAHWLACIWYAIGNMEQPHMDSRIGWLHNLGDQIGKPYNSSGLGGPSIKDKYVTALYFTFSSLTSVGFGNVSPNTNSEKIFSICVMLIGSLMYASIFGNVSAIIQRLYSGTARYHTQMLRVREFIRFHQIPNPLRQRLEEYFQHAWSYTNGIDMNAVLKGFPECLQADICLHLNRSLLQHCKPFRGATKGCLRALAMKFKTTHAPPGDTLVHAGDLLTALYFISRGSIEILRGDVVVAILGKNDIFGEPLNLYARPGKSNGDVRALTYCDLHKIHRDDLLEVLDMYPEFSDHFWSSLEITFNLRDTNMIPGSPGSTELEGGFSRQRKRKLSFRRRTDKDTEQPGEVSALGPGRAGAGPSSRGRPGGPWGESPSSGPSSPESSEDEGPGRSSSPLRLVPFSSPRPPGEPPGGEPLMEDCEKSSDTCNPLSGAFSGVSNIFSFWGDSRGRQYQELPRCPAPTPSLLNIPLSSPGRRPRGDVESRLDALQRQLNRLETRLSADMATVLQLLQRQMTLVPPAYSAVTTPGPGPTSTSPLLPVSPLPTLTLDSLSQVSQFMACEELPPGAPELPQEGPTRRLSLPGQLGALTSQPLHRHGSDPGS
row,SMILES,"hERG current change (%, negative = inhibition) at 10uM [%]"
1,COc1cc(-c2noc(C)c2C#Cc2ccccn2)cc(OC)c1OC,-29
2,CCOc1ccc(NC(=S)N(CCCN2CCCC2)Cc2cccn2Cc2ccc(Cl)cc2)cc1,-58.4
3,C/C(=C\c1ccccc1)CN1CCN(c2ccccc2F)CC1,5.01
4,N/C(=N\OC(=O)C(c1ccccc1)c1ccccc1)c1ccccn1,8.35
5,CN(C)C(=O)/C(=C\c1ccc(-c2cccc([N+](=O)[O-])c2)o1)NC(=O)c1ccccc1,-47.9
6,CN(C)CCCn1cnc2c(c1=N)C(c1ccccc1)c1ccc3ccccc3c1O2 (stereo not shown),-75.9
7,C[C@@H](C(=O)N[C@@H](Cc1c[nH]c2ccccc12)C(=O)O)n1nnc2ccccc2c1=O,41.7
8,C/C(=C1/SC(=S)N(CCC(=O)O)C1=O)c1ccc(O)cc1,9.74
9,Cc1ccc(Cl)cc1NC(=O)CNCC(c1ccccc1)N(C)C.O=C(O)C(=O)O (stereo not shown),-30.3
10,Cc1ccc(N2CCN(C(=O)c3cc(-c4ccc(F)cc4)[nH]c3C)CC2C)cc1 (stereo not shown),-13.3
11,O=C(CN1CCN(C(=O)c2cncn2-c2ccccc2)CC1)Nc1ccccc1Cl,-77.3
12,CNC(=O)c1c(NC(=O)c2ccc(S(=O)(=O)N3CCCC3)cc2)sc2c1CCN(C(C)C)C2,2.7
13,COc1ccc(CN(CC(=O)NCc2ccc(F)cc2)C(=O)CCC(=O)Nc2ccccn2)cc1,-28.2
14,Cc1ccccc1Nc1nc(N)nc(-c2oc3ccccc3c2C)n1,4.69
15,COc1cc2c(cc1NC(=O)CN1C(=O)NC3(CCc4ccccc43)C1=O)oc1ccccc12 (stereo not shown),7.1
16,CCn1c(SCc2ccc(Cl)c(Cl)c2)nnc1C(C)NC(=O)c1ccc(OC)cc1 (stereo not shown),10
17,O=C(Nc1cccc(-n2cccn2)c1)C1CCCN(Cc2ccccc2F)C1 (stereo not shown),-30.4
18,CN(C)CCN(Cc1ccccc1)c1ccnc(N(C)C)c1C#N,-26.7
19,CCOC(=O)C1CCCN(CCC(=O)Nc2ccccc2)C1.Cl (stereo not shown),-9.04
20,Cc1ccc(C)c(C(=O)CC2(O)C(=O)N(C)c3ccccc32)c1 (stereo not shown),8.85

row,SMILES,"hERG current change (%, negative = inhibition) at 10uM [%]"
1,COc1ccc(NC(=O)CSc2nc3ccccc3nc2N2CCCC2)c(OC)c1,24.1
2,Cc1ccc(C2=NCCn3c2c2ccc(C(F)(F)F)cc2[n+]3[O-])cc1,-26.2
3,Cc1ccc(CN2CCC(c3cc(-c4ccc(Cl)cc4)n[nH]3)CC2)cc1,-78.8
4,Cc1c(/C=N/O)c2ccccc2n1C,5.39
5,CC(=O)c1nn(-c2cccc(Br)c2)cc1C(=O)c1ccc(Br)cc1,12.7
6,CC(NC(=O)c1cc(-c2ccccc2)nc2ccccc12)C1CCCO1 (stereo not shown),-11
7,COc1ccc([N+](=O)[O-])cc1N(CC(O)CN1CCOCC1)S(=O)(=O)c1ccccc1 (stereo not shown),20
8,Cc1cccn2c(=O)c3cc(C(=O)NC4CCCCC4)c(=N)n(Cc4ccccc4)c3nc12,-74.6
9,COc1cccc(-c2nc(CS(=O)CC(=O)NCc3ccccc3)c(C)o2)c1 (stereo not shown),-6.07
10,O=C(Oc1ccc2ccccc2c1)c1cncc(Br)c1,-11.6
11,Cc1oc(-c2ccccc2F)nc1CS(=O)(=O)CC(=O)N1CCc2ccccc21,12.4
12,CC(=O)N(Cc1cccnc1)Cc1cc2ccccc2[nH]c1=O,3.63
13,O=C(Nc1ccc(C(=O)N2CCN(c3ccccc3)CC2)cc1)C1=CSCCO1,-39.8
14,CCCCOCCCNC(=O)N[C@@H](CCSC)C(=O)OC,16.3
15,CN(C)CCCNC(=O)c1cc(C(=O)c2ccc(F)cc2)c[nH]1,-68.5
16,O=C(CN1C(=O)CC(c2ccco2)Sc2ccccc21)Nc1ccc2c(c1)OCCO2 (stereo not shown),-6.73
17,O=C1C(=O)N(c2ccccn2)C(c2ccc(Br)cc2)/C1=C(/O)c1ccc(Br)cc1 (stereo not shown),-47.8
18,Cc1cc(C(F)F)nn1CC(=O)NC1CCCC1,1.56
19,O=[N+]([O-])c1ccc(N2CCCCC2)cn1,8.92
20,OCCC1CN(Cc2ccon2)CCN1CCc1ccccc1 (stereo not shown),-19.2

row,SMILES,"hERG current change (%, negative = inhibition) at 10uM [%]"
1,O=C(c1cc2cc(F)ccc2[nH]1)N1CCN(Cc2ccc3c(c2)OCO3)CC1,-0.31
2,Nc1c(C(=O)NCCN2CCOCC2)c2nc3ccccc3nc2n1CCc1ccccc1F,-27.2
3,CCOc1ccc2nc(NCCNC(=O)CC)c(C#N)cc2c1,-12
4,Cc1noc(C)c1CSCC(=O)N(CCC(C)C)c1c(N)n(Cc2ccccc2)c(=O)[nH]c1=O,21.4
5,COc1ccc(CCN2C(=O)N(c3ccc(OC)cc3)C(=O)C2CC(=O)Nc2ccc(OC)cc2)cc1 (stereo not shown),7.46
6,Cc1ccc(-c2cccc(CN3CCN(C(C)C)C(CCO)C3)c2)o1 (stereo not shown),13.4
7,Cc1ccccc1-c1nc(CN2CCC(C(=O)NCc3cccs3)CC2)c(C)o1,-70.5
8,C=CCn1c(SCC(=O)c2cccs2)nc2sc(CC)cc2c1=O,-4.31
9,Cc1nc(S/C(=C/c2ccc(-c3ccc(C(=O)O)cc3)o2)C(=O)O)n[nH]1,-11.4
10,CCc1ccc(NC(=O)c2cnn(-c3ccccc3)c2C2CCNCC2)cc1.Cl,-60
11,CC(C)c1ccc(/C=C2\SC(=O)N(CC(=O)NCCCn3ccnc3)C2=O)cc1,-76.9
12,CCOc1ccc(C(=O)NC2CCN(C(=O)Nc3ccc(F)cc3)CC2)cc1,0.481
13,O=C1c2cccc3cccc(c23)C(=O)N1CCN1CCN(CC(O)COc2ccc3ccccc3c2)CC1 (stereo not shown),-11.7
14,O=C(NCCc1csc(-c2cccc(F)c2)n1)c1ccco1,-4.61
15,NC1=NC(=O)/C(=C\c2ccco2)S1,19.2
16,CC(C)N1CCN(Cc2ccncc2)CC1CCO (stereo not shown),4.5
17,CC(C)(C)OC(=O)NCCc1nnc(S(=O)(=O)Cc2ccc(Cl)cc2Cl)o1,-5.97
18,CCC(C)(C)n1nnnc1C(c1ccc2ncccc2c1)N1CCN(Cc2ccc3c(c2)OCO3)CC1 (stereo not shown),-69.7
